Experimental data reported in PubChem BioAssay (NCATS).
Inconclusive results are not listed. The source made the active and inactive calls. The call rests on the fitted dose curve; in most records, active means well fitted curve in the direction sought with a large enough effect; inconclusive means small, poorly fitted or top-dose-only effect, or another doubt; inactive means no such curve, though single readings can be large; an effect the other way counts as inactive or inconclusive.

Experiments:
[1] = target: Phospholipid hydroperoxide glutathione peroxidase GPX4 (Homo sapiens) (UniProt P36969); experiment: Primary qHTS Assay for Inhibitors of Recombinant Selenoprotein Glutathione Peroxidase 4 (GPX4) (AID 1845192); further: nearly all actives have a fitted effect of over 65% in size; further: potency means the concentration at half of the fitted maximal effect; on activity change, negative = inhibition: series mostly up to about 50 µM; on the % scale 0 is the no-effect control and ±100 the full control effect
Summary of the method: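 NADPH consumption followed by fluorescence at 340/450 nm, t=0 and after 15 min at room temperature. Reaction started with cumene hydroperoxide (0.5 mM final) after 30 min compound–GPX4 preincubation; final 200 nM GPX4, 100 nM GR, 1 mM GSH, 0.5 mM NADPH.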

[2] = target: Luciferin 4-monooxygenase (Photinus pyralis) (UniProt P08659); experiment: Primary firefly luciferase (FLuc) qHTS assay for identification of artifact compounds. (AID 1845220); further: nearly all actives have a fitted effect of over 60% in size;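 on activity change, negative = inhibition: series mostly up to about 54 µM; plate controls were DMSO vehicle for no effect and no enzyme for full effect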
Summary of the method: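 Compounds sat 15 min at room temperature with 10 uM luciferin and 10 uM ATP (pH 7.6 Tris acetate). Firefly luciferase (10 nM final) was then added, and luminescence was read 5 min later. Data normalized to no-enzyme and DMSO controls were Hill-fitted.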

[3] = Primary fluorescence-based thiol-reactive (MSTI) qHTS assay for identification of artifact compounds. (AID 1845221); further: nearly all actives have a fitted effect of over 65% in size; further: potency means the concentration at half of the fitted maximal effect;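 on activity change, negative = thiol reactive: series mostly up to about 54 µM; thiol-reactive compounds lower the probe fluorescence signal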
Summary of the method: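 In PBS pH 7.4 with 2% DMSO, each compound met 4 uM MSTI for one hour at ambient temperature, shielded from light, before fluorescence detection.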

[4] = tested on: Nanoluciferase (engineered Oplophorus gracilirostris luciferase); experiment: Primary Nanoluciferase (NLuc) qHTS assay for identification of artifact compounds. (AID 1845222);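 further: series mostly up to about 54 µM; 0% = DMSO and -100% = no enzyme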
Summary of the method: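 Luminescence from secreted NLuc (filtered, 1:55-diluted S16 cell medium) read 5 min after Nano-Glo substrate; compounds preincubated 15 min, RT. Hill fits of inhibition normalized to DMSO and no-enzyme.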

[5] = Primary redox qHTS assay for identification of artifact compounds. (AID 1845223);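 further: 0% = DMSO and 100% = reference compound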
Summary of the method: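 Redox-cycling detection via DTT (250 uM final) oxidation coupled to Amplex Red (25 uM)/HRP (250 mU/mL) in HBSS. 15 min preincubation plus 30 min after DTT, room temperature. Ex/Em 525/598 nm; 4-parameter Hill fit against DMSO and 10 uM DA3003.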

Phospholipid hydroperoxide glutathione peroxidase GPX4 (Homo sapiens), sequence (P36969 whole entry, looked up): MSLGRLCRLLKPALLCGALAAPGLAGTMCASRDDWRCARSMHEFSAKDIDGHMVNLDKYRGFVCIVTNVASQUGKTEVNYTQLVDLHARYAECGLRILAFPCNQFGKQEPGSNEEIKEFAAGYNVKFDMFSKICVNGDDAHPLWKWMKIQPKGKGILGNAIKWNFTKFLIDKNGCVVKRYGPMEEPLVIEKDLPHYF

C=CC(=O)N1CCN(C(=O)CNc2cc(I)c(Cl)cc2O)CC1
inactive: Potency [1] | Potency [2] | Potency [4] | Potency [5]
active: Potency [3] 8.44 µM

CC1OC(OC2C(C)OC(OC3C(O)C(CO)OC(O[C@H]4CC[C@@]5(C)C(CC[C@]6(C)C5CC=C5C7[C@@H](C)[C@H](C)CC[C@]7(C(=O)O)CC[C@]56C(=O)O)C4(C)C)C3O)C(O)C2O)C(O)C(O)C1O (stereo not given in full)
inactive: Potency [1] | activity change, negative = inhibition [2] 1.66% [at 11.6 µM] | activity change, negative = thiol reactive [3] 65.9% [at 11.5 µM] | activity, negative = inhibition [4] -3.75% [at 11.6 µM] | redox activity (% of DA3003) [5] -18.3% [at 11.5 µM]

COc1c2c(c(C)c3c1C(=O)OC3)OC1(C)CC(O)C34OC(OC)(OC3(C)C)C(O)CC4(C)C1C2 (stereo not given)
inactive: Potency [1] | Potency [2] | Potency [3] | Potency [4] | Potency [5]

CO[C@H]1/C=C/[C@@](C)(O)/C=C/C(=O)O[C@H](C)[C@@H](C)CC/C=C/1C
inactive: Potency [1] | Potency [2] | Potency [3] | Potency [4] | Potency [5]

C[C@@H]1O[C@@H](O[C@H]2[C@H](O)[C@@H](O)[C@H](OC3CCC4(C)C5CCC(C)(C(CO)OC6OC(CO)C(O)C(O)C6O)CC5=CCC4C3(C)C)O[C@@H]2CO)[C@H](O)[C@H](O)[C@H]1O (stereo not given in full)
inactive: Potency [1] | Potency [2] | Potency [3] | Potency [4] | Potency [5]

CC(=O)OC1C[C@]2(C)C(O)CC(C)=C[C@H](OC(=O)c3ccc(O)cc3)C2[C@]1(O)C(C)C (stereo not given in full)
inactive: Potency [1] | Potency [2] | Potency [3] | Potency [4] | Potency [5]

CCCOC(c1cc2nccc(C(=O)O)c2[nH]1)c1ccccc1Cl (stereo not given)
inactive: Potency [1] | Potency [2] | Potency [3] | Potency [4] | Potency [5]

CC(=O)O[C@H]1C[C@@]2(C)[C@@H](CC[C@H]3[C@@]4(C)C=CC(=O)[C@@H](C)[C@@H]4[C@H](O)C(=O)[C@@]32C)/C1=C(/CCC=C(C)C)C(=O)O
inactive: Potency [1] | Potency [2] | Potency [3] | Potency [4] | Potency [5]

C=C(C(=O)O)C1CCC2(C)CCCC(C)(O)C2C1 (stereo not given)
inactive: Potency [1] | Potency [2] | Potency [4] | Potency [5]
active: Potency [3] 21.2 µM

CCN1CCN(Cc2ccc(NC(=O)Nc3ccc(Oc4cc(NC)ncn4)cc3)cc2C(F)(F)F)CC1
inactive: Potency [1] | Potency [2] | Potency [3] | Potency [4] | Potency [5]

CC(C)C(C#N)O[C@@H]1O[C@H](CO[C@@H]2O[C@@H](C)[C@H](O)[C@@H](O)[C@H]2O)[C@@H](O)[C@H](O)[C@H]1O (stereo not given in full)
inactive: Potency [1] | Potency [2] | Potency [3] | Potency [4] | Potency [5]

CC1(C)CC[C@]2(C(=O)O[C@@H]3O[C@H](CO)[C@@H](O)[C@H](O)[C@H]3O)CC[C@]3(C)C(=CCC4[C@@]5(C)C[C@@H](O)[C@H](O)C(C)(C)C5[C@H](O)C[C@]43C)[C@@H]2[C@@H]1O (stereo not given in full)
inactive: Potency [1] | Potency [2] | Potency [3] | Potency [4] | Potency [5]

NC[C@@](O)(c1ccc(Cl)cc1)c1ccc(-c2cn[nH]c2)cc1
inactive: Potency [1] | Potency [2] | Potency [3] | Potency [4] | Potency [5]

C=C1[C@H](OC(C)=O)[C@H]2[C@@H](OC(C)=O)[C@](C)(OC(C)=O)C[C@]2(OC(C)=O)C(=O)[C@H](C)/C=C/C(C)(C)C(=O)[C@H](OC(=O)C(C)C)[C@H]1OC(C)=O
inactive: Potency [1] | Potency [2] | Potency [3] | Potency [4] | Potency [5]

COc1ccc(CN2C(=O)C(=O)c3cc(S(=O)(=O)N4CCC[C@H]4COc4cccnc4)ccc32)cc1
inactive: Potency [2] | Potency [3] | Potency [4] | Potency [5]
active: Potency [1] 25.5 µM

CCOC(=O)Nc1cc(-c2ccc(C)c(NS(C)(=O)=O)c2)nn2c(C)nnc12
inactive: Potency [1] | Potency [2] | Potency [3] | Potency [4] | Potency [5]

COc1cc(O)cc(C)c1C(=O)O[C@@H]1[C@H](O)[C@@H](CO)O[C@H]1n1ccc(=O)[nH]c1=O
inactive: Potency [1] | Potency [2] | Potency [3] | Potency [4] | Potency [5]

NC1CCC(Nc2cc(-c3cccc(NCc4cccc(F)c4)n3)c(Cl)cn2)CC1 (stereo not given)
inactive: Potency [1] | Potency [2] | Potency [3] | Potency [4] | Potency [5]

CC(=O)O[C@H]1CC[C@H](C)[C@@]2(C)[C@H](OC(C)=O)c3c(C)coc3C(=O)[C@H]12
inactive: Potency [1] | Potency [2] | Potency [3] | Potency [4] | Potency [5]

CN(C)c1nc(NC2CCC(NCCc3ccc(Br)cc3OC(F)(F)F)CC2)nc2ccccc12 (stereo not given)
inactive: Potency [1] | Potency [2] | Potency [3] | Potency [4] | Potency [5]
